This passage reports binding signal results from paper PMC7819943, “Rice protein-binding microarrays: a tool to detect cis-acting elements near promoter regions in rice”.

Whole data set: some 39,000 sequences, median “fluorescence intensity (a.u.)” near 4,300, cut for the highest 2% near 39,000. The list comes from a sample in which the highest values are over-represented; it also holds similar and randomly drawn sequences.

The assay has as its target T1, OsSMF1 (Oryza sativa, UniProt Q6ZLB0 1-436).
T1 sequence: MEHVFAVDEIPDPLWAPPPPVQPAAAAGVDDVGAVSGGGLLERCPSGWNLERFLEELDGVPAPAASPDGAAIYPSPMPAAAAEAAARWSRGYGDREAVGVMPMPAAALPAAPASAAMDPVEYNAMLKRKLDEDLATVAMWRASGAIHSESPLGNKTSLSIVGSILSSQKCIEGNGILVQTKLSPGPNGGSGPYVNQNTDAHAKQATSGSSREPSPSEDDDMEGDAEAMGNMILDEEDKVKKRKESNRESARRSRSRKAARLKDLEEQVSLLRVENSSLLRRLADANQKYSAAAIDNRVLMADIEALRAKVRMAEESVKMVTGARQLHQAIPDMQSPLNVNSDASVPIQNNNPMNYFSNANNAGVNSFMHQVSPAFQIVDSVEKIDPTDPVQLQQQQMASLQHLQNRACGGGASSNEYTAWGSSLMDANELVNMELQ
The assay can be described thus: protein-binding microarray (RPBM); PBS, 2% BSA, 51.3 ng/ul salmon testes DNA, 50 uM zinc acetate, 200 nM TF, 25 C, 1 h; high values mean tight binding. The conditions noted are these: protein: recombinant; tags: N-terminal polyhistidine and DsRed monomer fusion (pET32a); chain copies: 2; label: CyDye5-dUTP incorporated in the synthesized complementary strand; 3' TTTTT single-stranded linker to array surface; dsDNA, one strand shown. In a few lines:
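A custom Agilent array was converted to double-stranded form by primer extension with Cy5-dUTP and blocked with 2% BSA. Protein at 200 nM in PBS with 2% BSA, salmon testes DNA and 50 µM zinc acetate was applied for 1 h at 25 °C, followed by washing. The proteins were polyhistidine–DsRed N-terminal fusions of transcription factors, expressed in E. coli BL21-CodonPlus and Ni–NTA-purified. The binding signal is per-feature fluorescence intensity (arbitrary units) from an Axon 4000B scanner.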
In the case of “CATGTCAGACAGTCCACGTCATCACCTTTCTCTCCCCTCTCGGAGTCACCTAGTGCAG”, the binding signal was 38200 fluorescence intensity (a.u.).
Consider “TTAACTCGGTCTTCATCCTGTGTGACGCCTACGATACAACCGGAGTCACCTAGTGCAG”, for which the binding signal was 4380 fluorescence intensity (a.u.).
Take “GCTCCCTCAGCCGTGGCACGTGTTCACAAGCCGTGACCAGCGGAGTCACCTAGTGCAG”: the binding signal is 4570 fluorescence intensity (a.u.).
On to “GTCCTAAAGTACTTATTGTGTCCGGTTTTGGTTAGTTAAGCGGAGTCACCTAGTGCAG”, for which the binding signal was 3210 fluorescence intensity (a.u.).
In the case of “TTTATGGATAGAAGATGCACCGGCCAGGTCATGAAGATCACGGAGTCACCTAGTGCAG”, the binding signal was 4050 fluorescence intensity (a.u.).
With “CGTCCAAATATTATTTCCTGCGCGTGGTTTACAAAAGAGGCGGAGTCACCTAGTGCAG”, the binding signal is 47300 fluorescence intensity (a.u.).
For “ATGTTTTCTAGACTAATATACTATTAATCTATCTTTTATCCGGAGTCACCTAGTGCAG” the value was 36400 fluorescence intensity (a.u.); for “GAGGGCGGTTTTGCTGATGTGGCGTTGACGTGGCGATGTTCGGAGTCACCTAGTGCAG”, 27700 fluorescence intensity (a.u.); for “GTCATATTTATTTGGATGATGTGGCATGTTCTGGTGGTGACGGAGTCACCTAGTGCAG”, 15700 fluorescence intensity (a.u.).
Turning to “CCCTGTCCTGAAACGCCGTGACGGCTTCTCCTTCTCCCTCCGGAGTCACCTAGTGCAG”, the binding signal is 8960 fluorescence intensity (a.u.).
Consider “TTCCGGCATGCTCAACAATTGGTCCAGGTGTTTGTTCCAGCGGAGTCACCTAGTGCAG”, for which the binding signal was 42200 fluorescence intensity (a.u.).
On to “AAGTTATAACCCACTACATACAAAGATACCACGTCATCATCGGAGTCACCTAGTGCAG”, for which the binding signal was 15900 fluorescence intensity (a.u.).
Then “AAAGTCAATATAGGAATACAATTTAGAAGTAACTTAAATTCGGAGTCACCTAGTGCAG”, with 25600 fluorescence intensity (a.u.); and “TAAACAGGGCCCTACTGTCATCACGTCGATGTTGAGTTTACGGAGTCACCTAGTGCAG”, with 4070 fluorescence intensity (a.u.).
Regarding “GCTGAGCTGAGCTGATATGATCAACACAGTGCAGACTTGGCGGAGTCACCTAGTGCAG”, the binding signal is 3710 fluorescence intensity (a.u.).
In the case of “GGCAGGACGGCAGGAGGCCTGTTCGCTTGAGGTGTCTAGCCGGAGTCACCTAGTGCAG”, the binding signal was 39800 fluorescence intensity (a.u.).
For the sequence “ACATGATTTGTGCTCCATGACCTCTTTCTTCTATTATCTACGGAGTCACCTAGTGCAG”, the binding signal is 7980 fluorescence intensity (a.u.).
With “GAGAGAGAGAGGGGACCAACTGAAAAGAGAGAGAAGCTAGCGGAGTCACCTAGTGCAG”, the binding signal is 31200 fluorescence intensity (a.u.).
Take “CGTGCTCACGAAACCCGATCGATCGGTGATCTGCACCGTCCGGAGTCACCTAGTGCAG”: the binding signal was 45200 fluorescence intensity (a.u.).
In the case of “ACCGCCATGTAGGTGCCACGTCATCGCCACGTGGAACGAACGGAGTCACCTAGTGCAG”, the binding signal was 32700 fluorescence intensity (a.u.).
Take “ATAATGAACAATTTCTTTCCAAGCTACATGTAGACCAGAGCGGAGTCACCTAGTGCAG”: the binding signal was 40100 fluorescence intensity (a.u.).
Turning to “CGTGATCAATTCGCCTCATGCTGGCGTGACGCGGACCGAGCGGAGTCACCTAGTGCAG”, the binding signal is 6720 fluorescence intensity (a.u.).
As for “GGTCCCGTCAGGGAAGGACCCCACGTCCTCGGTTCCATTCCGGAGTCACCTAGTGCAG”, the binding signal is 3910 fluorescence intensity (a.u.).
Then “GGGGTGAAAATGAATTAGATGCCACGTGCAGGTTCGCATGCGGAGTCACCTAGTGCAG”, with 10000 fluorescence intensity (a.u.).
As to “TGGAGGAAGTCAGTAGGATCCCACGTGTCATACTCACACCCGGAGTCACCTAGTGCAG”, the binding signal was 22200 fluorescence intensity (a.u.).
Regarding “TAATTGGGGTGATGTGGCTAATTCTCAAAGCAGTTTTATACGGAGTCACCTAGTGCAG”, the binding signal is 5820 fluorescence intensity (a.u.).
For the sequence “GAGCTCCGCCAGTACGAGTACAGACCCAGCTTCGCCGGCGCGGAGTCACCTAGTGCAG”, the binding signal was 3580 fluorescence intensity (a.u.).
Consider “TTGTTGGTGTTTCCTCGTCCGCGTCGTCGGTTGCATTCTCCGGAGTCACCTAGTGCAG”, for which the binding signal is 3190 fluorescence intensity (a.u.).
On to “CAACACGCTCGATATCATCTAGTTAAACTAACCTAGTGTGCGGAGTCACCTAGTGCAG”, for which the binding signal is 42700 fluorescence intensity (a.u.).
Regarding “CGCATTGAGCCATTTACACTACACACACAGCCCCAGATTCCGGAGTCACCTAGTGCAG”, the binding signal is 3420 fluorescence intensity (a.u.).
Turning to “GTTTAGATGGTGGTTTTGGCTGACGTGTCACCTACGTGGCCGGAGTCACCTAGTGCAG”, the binding signal is 24200 fluorescence intensity (a.u.).
In the case of “AGCTGTGCCAACGAGCCCTTAATTAGTTATTATCTCTTCTCGGAGTCACCTAGTGCAG”, the binding signal was 44600 fluorescence intensity (a.u.).
As for “GCTGGGTTTTCGAGGAGGCCTGACTGGATCATACTCGACTCGGAGTCACCTAGTGCAG”, the binding signal is 3250 fluorescence intensity (a.u.).
“TCTACTGTGTGTGTGTGTGTGTGTGTTCACTACTGGATAGCGGAGTCACCTAGTGCAG”: the binding signal is 3160 fluorescence intensity (a.u.).
As for “CTCATGATGGCTTTATCAATATCAAGATTTGATGACTCAGCGGAGTCACCTAGTGCAG”, the binding signal is 15400 fluorescence intensity (a.u.).
Regarding “TACTTTAAATGTGTGTCCGTATATCCGATGTGACACGCCACGGAGTCACCTAGTGCAG”, the binding signal was 3870 fluorescence intensity (a.u.).
“ATGTCGAAAGGCCTATATGGGCCAGATGATGTGTCCAGGGCGGAGTCACCTAGTGCAG”: the binding signal was 34600 fluorescence intensity (a.u.).
For the sequence “ATTAGATTTACCGCAAACAATGACGTCCTCCCTGCCTGGACGGAGTCACCTAGTGCAG”, the binding signal is 4900 fluorescence intensity (a.u.).
On to “TTCTCTCCGTCTTCCTCCAGCACTGAATTTGTCGCTGGCGCGGAGTCACCTAGTGCAG”, for which the binding signal is 64900 fluorescence intensity (a.u.).
Take “AGCATTTCCATCCACCACACGCGTACGTCCCCGTCACGCGCGGAGTCACCTAGTGCAG”: the binding signal is 7440 fluorescence intensity (a.u.).
As to “ACTACACCGTCGCAGCGCACCCACGTGACACGCAGCCACACGGAGTCACCTAGTGCAG”, the binding signal is 4730 fluorescence intensity (a.u.).
Consider “GTCTGGATCAGAGCTGTCCACATTGGTTGTATTCCTCTTTCGGAGTCACCTAGTGCAG”, for which the binding signal is 3620 fluorescence intensity (a.u.).
